Source: PubChem BioAssay (National Center for Advancing Translational Sciences (NCATS))
Shown are actives, neighbours in structure and some others; about 21% of the full set was active somewhere.
NS1 function inh = qHTS Assay for Inhibitors of Influenza NS1 Protein Function. Potency, µM (top dose mostly 46.1 µM). actives 0.4% (n = 270,000). AID 2326, 2010; calls by dose curve; further: actives are rising curves; nearly all actives have a fitted effect of over 50% in size
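In this qHTS, NS1 from influenza A is expressed in budding yeast, where it slows growth. Cells are switched from glucose to 2% galactose medium (pH 6.0, -URA), treated with compound, and growth recovery is read at OD600.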
Pf growth 48h = Primary qHTS for delayed death inhibitors of the malarial parasite plastid, 48 hour incubation. P. falciparum luciferase growth in erythrocytes, 48 h. Potency, µM (doses to about 28.7 µM), most hits filed as inhibitors. actives 5.9% (n = 310,000). AID 504832, 2011
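A one-generation exposure of luciferase-tagged malaria parasites in RPMI 1640/Albumax erythrocyte culture, 37 C and 5% CO2. Inhibition is inferred from decreased luminescence after adding detection reagent.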
Shiga toxin inh = A qHTS for Small Molecule Inhibitors of Shiga Toxin; Vero cells, Shiga toxin protein synthesis inhibition reporter; inhibition, % at 38.7 µM; actives 9.2% (n = 290,000); in the data active means inhibition mostly above about 28%, no sharp cut-off; inactive means mostly below about 43%
CHX counter = Cycloheximide Counterscreen for Small Molecule Inhibitors of Shiga Toxin | AID 2314, 2010 | max response, % | cell reporter, cycloheximide protein synthesis inhibition counterscreen | actives 12% (n = 300,000); in the data active means max response mostly above about 13%, no sharp cut-off; inactive means mostly below about 14%; further: read at 38.3 µM for the half of the compounds with a filed dose
Pf growth 96h = Primary qHTS for delayed death inhibitors of the malarial parasite plastid, 96 hour incubation | AID 504834, 2011 | actives 6.9% (n = 320,000) | Potency, µM (top dose mostly 28.7 µM), usual class: inhibitors | P. falciparum luciferase reporter growth, 96 h
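P. falciparum expressing integrated firefly luciferase grown in erythrocytes (2% hematocrit, 0.05% parasitemia final) with compounds for 96 hours at 37 C, 5% CO2. Growth inhibition read as loss of luminescence after adding luciferase detection reagent.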
Sm TGR block = qHTS Assay for the Inhibitors of Schistosoma Mansoni Peroxiredoxins; Schistosoma mansoni thioredoxin glutathione reductase (TGR), Q962Y6; purified TGR, DTNB reduction, TNB absorbance 405 nm; Potency, µM (titrated, usually from 114 µM), usual class: inhibitors; actives 3% (n = 360,000); AID 485364, 2010; further: nearly all actives have a fitted effect of over 60% in size
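First, TGR (20 nM dispensed) and NADPH were mixed with compound. Second, a 15 min room-temperature incubation followed. Third, further NADPH and then DTNB were added to start the reaction. Finally, TNB absorbance was monitored kinetically.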
Hits are given with their value. Unless noted, the call rests on the fitted dose curve; in most records, active means well fitted curve in the direction sought with a large enough effect; inconclusive means small, poorly fitted or top-dose-only effect, or another doubt; inactive means no such curve, though single readings can be large; an effect the other way counts as inactive or inconclusive.

Screening Cc1sc2nc(CSCC(=O)Nc3ccc(Cl)cc3F)[nH]c(=O)c2c1C returned Pf growth 48h inactive, Pf growth 96h inactive and Sm TGR block inactive.
CN(Cc1ccccc1O)CC1CCCN(CCc2ccc(Cl)cc2)C1 (stereo unspecified) was read as NS1 function inh inactive, Pf growth 48h 10µM, Shiga toxin inh inactive, CHX counter inactive, Pf growth 96h inactive and Sm TGR block inactive.
CCN(C(=O)CN1C(=O)S/C(=C\c2ccc(F)cc2)C1=O)C1CCS(=O)(=O)C1 (stereo unspecified) was read as NS1 function inh inactive, Pf growth 48h inconclusive, Shiga toxin inh inactive, CHX counter inactive, Pf growth 96h inactive and Sm TGR block inactive.
For CN(C(=S)Nc1ccc(SC(F)F)cc1)c1ccc(O)cc1 the results were NS1 function inh inactive, Pf growth 48h inactive, Shiga toxin inh inactive, CHX counter 24, Pf growth 96h inactive and Sm TGR block inactive.
For O=C(c1ccc2nc(-c3ccco3)c(-c3ccco3)nc2c1)N1CCC2(CC1)OCCO2 the results were NS1 function inh inconclusive, Pf growth 48h inconclusive, Shiga toxin inh inactive, CHX counter inactive and Sm TGR block 1.6µM.
Cc1nc2ccccn2c1C(=O)/C=C/c1ccc(F)cc1 was read as NS1 function inh inactive, Pf growth 48h inactive, Shiga toxin inh 94.8, CHX counter 54.5, Pf growth 96h inconclusive and Sm TGR block inactive.
Screening CCn1ncc([N+](=O)[O-])c1C(=O)Nc1ccc(C)c(C)c1 returned NS1 function inh inactive, Pf growth 48h inactive, Shiga toxin inh inactive, CHX counter inactive, Pf growth 96h inconclusive and Sm TGR block inactive.
CCOc1ccc(C(=O)NCC(=O)N2CCCC2)cc1 was read as NS1 function inh inactive, Pf growth 48h inactive, Shiga toxin inh 50, CHX counter inactive, Pf growth 96h inactive and Sm TGR block inactive.
CCOC(=O)C1=C(C)N=C2SC(C)C(=O)N2C1/C=C/c1ccccc1OC (stereo unspecified) was read as NS1 function inh inactive, Pf growth 48h 12µM, Shiga toxin inh inactive, CHX counter inactive and Sm TGR block inactive.
O=C(CSC1=NS(=O)(=O)c2ccccc21)Nc1ccccc1 was read as NS1 function inh inactive, Shiga toxin inh inactive, CHX counter inactive, Pf growth 96h inactive and Sm TGR block 2.51µM.
`COc1ccccc1C(=O)OCC(=O)Nc1ccc(OC(F)F)cc1` gave NS1 function inh inactive, Pf growth 48h inactive, Shiga toxin inh 92.5, CHX counter 21.3 and Sm TGR block inactive.
For COc1ccccc1NC(=S)NC1CCCCCCCCCCC1 the results were NS1 function inh inactive, Pf growth 48h 1.5µM, Shiga toxin inh inactive, CHX counter inactive, Pf growth 96h inconclusive and Sm TGR block inactive.
For Cc1ccc(-c2nnc(SCc3ccc(C#N)cc3)n2Cc2ccco2)cc1 the results were NS1 function inh inactive, Pf growth 48h inconclusive, Shiga toxin inh inactive, CHX counter inactive, Pf growth 96h inconclusive and Sm TGR block inactive.
Nc1ccc2cc3ccc(N)cc3nc2c1 was read as Pf growth 48h 3.8µM and Pf growth 96h 2.4µM.
Screening CCCn1c(=O)c(C(=O)NCc2ccccc2)c(O)c2ccccc21 returned NS1 function inh inactive, Pf growth 48h inactive, Shiga toxin inh inactive, CHX counter inactive, Pf growth 96h inactive and Sm TGR block inactive.
For CN(C)S(=O)(=O)c1ccc2c(c1)/C(=C/c1cc3c([nH]1)CCCC3)C(=O)N2 the results were NS1 function inh inactive, Pf growth 48h 2.1µM, Pf growth 96h 1.3µM and Sm TGR block 50µM.
For COc1cc(NC(=O)C2=CC(c3ccc(F)cc3)=NS(=O)(=O)N2C)cc(OC)c1OC the results were Sm TGR block inactive.
